Measured values: article PMC4336329 (PLoS ONE, 2015)
Hit rate of the full screen: of about 310,000 compounds, about 14,000 (4.5%) showed an effect of 50% or more. Effects have a minus sign here. Many of the other results were omitted from the sample, so strong results are more common in it than they were.

Each compound was assayed against human ether-à-go-go-related gene (hERG) potassium channel (human, UniProt Q12809) (assay: primary screen, population patch clamp on CHO cells stably expressing hERG; higher = less effect of the substance).
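Note: peak tail current of the secondary pulse compared with the same well before compound.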

Chain of human ether-à-go-go-related gene (hERG) potassium channel (Q12809 whole entry, looked up): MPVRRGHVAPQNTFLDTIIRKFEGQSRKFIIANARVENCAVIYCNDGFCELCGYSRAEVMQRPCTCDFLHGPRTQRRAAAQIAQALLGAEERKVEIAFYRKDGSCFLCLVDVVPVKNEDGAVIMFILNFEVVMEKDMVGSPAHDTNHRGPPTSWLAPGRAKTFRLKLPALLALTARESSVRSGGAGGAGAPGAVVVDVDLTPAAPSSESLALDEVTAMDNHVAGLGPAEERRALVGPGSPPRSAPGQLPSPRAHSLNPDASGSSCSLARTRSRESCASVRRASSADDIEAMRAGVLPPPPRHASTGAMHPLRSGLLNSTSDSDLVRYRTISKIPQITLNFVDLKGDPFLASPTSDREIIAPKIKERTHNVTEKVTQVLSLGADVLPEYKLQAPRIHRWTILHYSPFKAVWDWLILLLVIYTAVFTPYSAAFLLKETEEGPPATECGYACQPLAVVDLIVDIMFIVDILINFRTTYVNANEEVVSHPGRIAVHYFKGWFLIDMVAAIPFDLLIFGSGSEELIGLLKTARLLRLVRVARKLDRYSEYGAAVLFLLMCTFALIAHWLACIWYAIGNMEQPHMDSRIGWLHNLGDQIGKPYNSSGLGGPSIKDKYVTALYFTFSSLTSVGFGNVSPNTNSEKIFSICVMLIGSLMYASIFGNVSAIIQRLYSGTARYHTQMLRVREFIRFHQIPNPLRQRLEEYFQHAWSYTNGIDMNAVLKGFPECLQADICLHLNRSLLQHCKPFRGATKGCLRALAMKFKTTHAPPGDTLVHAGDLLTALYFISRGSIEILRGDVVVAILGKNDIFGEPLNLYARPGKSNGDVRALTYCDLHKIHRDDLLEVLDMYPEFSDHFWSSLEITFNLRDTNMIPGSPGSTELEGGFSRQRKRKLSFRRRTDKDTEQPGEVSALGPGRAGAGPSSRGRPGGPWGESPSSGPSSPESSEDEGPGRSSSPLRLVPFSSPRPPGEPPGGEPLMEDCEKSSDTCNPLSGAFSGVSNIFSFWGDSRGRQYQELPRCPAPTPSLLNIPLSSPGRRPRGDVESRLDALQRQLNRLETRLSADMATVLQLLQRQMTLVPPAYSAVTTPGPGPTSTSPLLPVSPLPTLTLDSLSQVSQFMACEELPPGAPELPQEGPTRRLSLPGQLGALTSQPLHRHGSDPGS

| SMILES | hERG current change (%, negative = inhibition) at 10uM |
| --- | --- |
| Cc1c(NC(=O)COC(=O)c2cc(-c3ccc(-c4ccccc4)cc3)nc3ccccc23)c(=O)n(-c2ccccc2)n1C | 28.4% |
| COC(=O)C1=C(C(=O)OC)[C@@H]2N(C)c3ccc(OC)cc3[C@@]23C[C@@H](C(=O)OC)N(C(=O)CC(C)C)C3=N1 | -14.9% |
| C=CCN1CCN(C(=O)c2oc3ccccc3c2C)CC1 | -0.434% |
| O=C(CNCc1ccncc1)Nc1cc(S(=O)(=O)N2CCCCC2)ccc1Cl | -63.9% |
| C/C(=N\NC(=O)CCCOc1ccc(Cl)cc1C)c1ccc(C)o1 | 3.58% |
| COc1ccc(CCc2nnc(CCC(=O)N(C)Cc3ccnc4ccccc34)o2)cc1 | -37.7% |
| C/C(=N/NC(=O)CN1CCN(Cc2ccccc2Cl)CC1)c1ccncc1 | -65.4% |
| S=C1NC[C@H](Cc2ccccc2)N1CCCCC1CCCCC1 | 4.71% |
| Cc1ccc(OCCCCn2ccnc2C)c(C)c1.O=C(O)C(=O)O | -64.1% |
| Cc1cc(=O)oc2cc(OCC(=O)N3CCN(Cc4ccc5c(c4)OCO5)CC3)ccc12 | -42.9% |
| COc1cccc(C(=O)Nc2c(C)n[nH]c2C)c1 | -0.143% |
| COCC(=O)N1CCCC(C(=O)c2ccc3c4c(cccc24)CC3)C1 (stereo not drawn) | -21.2% |
| CC(=O)Nc1ccc(NC(=O)c2cc(=O)c3ccc(C)cc3o2)cc1 | 17.4% |
| CCS(=O)(=O)N1Cc2ccccc2CC1C(=O)NCCc1c[nH]c2ccccc12 (stereo not drawn) | -0.595% |
| Cc1ccccc1C1=NC(C(F)(F)F)(C(F)(F)F)c2c(n(-c3ccc(F)cc3)c(=O)[nH]c2=O)N1 | 12.5% |
| CN(C)C(=O)c1cc(Cl)ccc1Sc1cc(Cl)ccc1Cl | -6.03% |
| Cc1ccc(NC(=O)/C(=C/c2cccs2)NC(=O)c2ccco2)cc1 | 6.71% |
| Cc1sc2ncnc(SCC(=O)NC(=O)c3cccn3C)c2c1C | 10.8% |
| O=C(NCCc1c[nH]c2ccccc12)C1Cc2ccccc2CN1C(=O)c1ccco1 (stereo not drawn) | -71.6% |
| Cc1c(C(=O)N2CCN(c3ncccn3)CC2)oc2ccc(Cl)cc12 | -23.3% |
| CN(C(=O)c1nn(C)c2c1CSc1ccccc1-2)c1ccccc1Cl | 3.14% |
| Cl.Nc1nc(N2CCN(C(=O)c3ccco3)CC2)nc2ccc(Br)cc12 | -59.5% |
| Cn1ncc(C(=O)Nc2ccc(Cl)cc2)c1C(F)(F)F | -12% |
| Cc1[nH]n(-c2ccc([N+](=O)[O-])cc2)c(=O)c1C=NCCc1ccc(S(N)(=O)=O)cc1 | 10.7% |
